Compounds without any hit were thinned out: in the full panel of roughly 83,000, 20% have a hit.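 Interpretation: 100, growth as untreated; towards 0, rising growth inhibition; 0, no net growth; 0 to -100, cell death. Compounds scoring below 10 were considered active.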 Activity calls are given as the source filed them.
Legend:
Test in all cases: NCI-60 one-dose screen, 48 h (100 = growth as untreated, 0 = no growth, -100 = all killed)
NCI-H226 lung = settings: 10 µM unless noted
NCI-H322M lung = settings: 10 µM unless noted
HOP-62 NSCLC = settings: 10 µM unless noted
NCI-H460 lung = settings: 10 µM unless noted
HOP-92 NSCLC = settings: 10 µM
NCI-H522 lung = settings: 10 µM unless noted
A549/ATCC NSCLC = settings: 10 µM unless noted
786-0 renal = settings: 10 µM unless noted
COLO 205 colon = settings: 10 µM unless noted
DU-145 prostate = settings: 10 µM unless noted
K-562 leukemia = settings: 10 µM unless noted
MALME-3M melanoma = settings: 10 µM unless noted
MDA-MB-231 breast = settings: 10 µM unless noted
RXF 393 renal = settings: 10 µM unless noted
SF-268 CNS = settings: 10 µM unless noted
SF-295 CNS = settings: 10 µM unless noted
SF-539 CNS = settings: 10 µM unless noted
UACC-257 melanoma = settings: 10 µM unless noted
M14 melanoma = settings: 10 µM unless noted
NCI-H23 lung = settings: 10 µM unless noted

Measured: growth

CN1CCN(Cc2ccc(NC(=O)c3cncc(C#Cc4cnc5ccc(N6CCN(C)CC6)nn45)c3)cc2C(F)(F)F)CC1
active: NCI-H460 lung -82.4% | HOP-92 NSCLC -16.1% | A549/ATCC NSCLC -71.4% | 786-0 renal -84.6% | DU-145 prostate -94.2% | K-562 leukemia -59% | MDA-MB-231 breast -66.7% | RXF 393 renal -89.9% | SF-268 CNS -50.7% | SF-295 CNS -78.4% | SF-539 CNS -98% | M14 melanoma -45.8%
inactive: NCI-H226 lung 28% | NCI-H322M lung 35.5% | HOP-62 NSCLC 28.8% | NCI-H522 lung 82.1% | COLO 205 colon 38.9% | MALME-3M melanoma 68.3% | UACC-257 melanoma 101%

N#Cc1c(-c2cccs2)cc(-c2cnccn2)nc1SCC(=O)Nc1ccc(Br)cc1
inactive: NCI-H23 lung 74.8% | NCI-H226 lung 81.5% | NCI-H322M lung 88.5% | HOP-62 NSCLC 71.3% | NCI-H460 lung 70.6% | A549/ATCC NSCLC 72.3% | 786-0 renal 80.9% | COLO 205 colon 96.4% | DU-145 prostate 70% | K-562 leukemia 67.4% | MALME-3M melanoma 118% | MDA-MB-231 breast 72.2% | RXF 393 renal 19.3% | SF-268 CNS 82.3% | SF-295 CNS 90.2% | SF-539 CNS 93.3% | UACC-257 melanoma 106% | M14 melanoma 91.7%

CCCCCc1ccc(S(=O)(=O)Nc2cccc(-c3csc(NC(=O)CN4CCN(C)CC4)n3)c2)cc1
active: K-562 leukemia 7.06%
inactive: NCI-H226 lung 93.3% | NCI-H322M lung 100% | HOP-62 NSCLC 89.5% | NCI-H460 lung 21.5% | HOP-92 NSCLC 62.3% | NCI-H522 lung 89.5% | A549/ATCC NSCLC 79.7% | 786-0 renal 63.8% | COLO 205 colon 31% | DU-145 prostate 82.4% | MALME-3M melanoma 45.7% | MDA-MB-231 breast 74.2% | SF-268 CNS 78.4% | SF-295 CNS 104% | SF-539 CNS 82.9% | UACC-257 melanoma 93%

NS(=O)(=O)c1ccc(Nc2nc(SCc3ccccc3)nc3ccccc23)cc1
inactive: NCI-H226 lung 76.8% | NCI-H322M lung 88.7% | HOP-62 NSCLC 86.2% | NCI-H460 lung 45.1% | HOP-92 NSCLC 55.4% | NCI-H522 lung 81.3% | A549/ATCC NSCLC 52.6% | 786-0 renal 40.3% | COLO 205 colon 79.6% | DU-145 prostate 61.7% | K-562 leukemia 14.4% | MALME-3M melanoma 81.7% | MDA-MB-231 breast 53.9% | RXF 393 renal 45.5% | SF-268 CNS 73.2% | SF-295 CNS 59.9% | SF-539 CNS 48.8% | UACC-257 melanoma 92.8% | M14 melanoma 75%

O=c1[nH]c(Sc2sc3ccc(Cl)cc3c2CBr)nc(=S)[nH]1
inactive: NCI-H226 lung 55.1% | NCI-H322M lung 39.7% | HOP-62 NSCLC 28.2% | NCI-H460 lung 21.5% | NCI-H522 lung 13% | A549/ATCC NSCLC 39.8% | 786-0 renal 51% | COLO 205 colon 108% | DU-145 prostate 33.9% | K-562 leukemia 12% | MALME-3M melanoma 27.4% | MDA-MB-231 breast 35.9% | SF-268 CNS 48.9% | SF-295 CNS 23% | SF-539 CNS 32.1% | UACC-257 melanoma 44.1% | M14 melanoma 27.6%
active: HOP-92 NSCLC 1.66% | RXF 393 renal 9.12%

Cc1cc(C(NC(=O)CCCCCNc2cccc3c2C(=O)N(C2CCC(=O)NC2=O)C3=O)c2ccc3c(c2)OC(F)(F)O3)c(O)c2ncccc12 (centres undefined)
active: HOP-92 NSCLC 4.13%
inactive: NCI-H226 lung 72.8% | NCI-H322M lung 71.1% | HOP-62 NSCLC 51.1% | NCI-H460 lung 14.7% | NCI-H522 lung 72.1% | A549/ATCC NSCLC 66.7% | 786-0 renal 79.2% | COLO 205 colon 111% | DU-145 prostate 51.9% | K-562 leukemia 30.2% | MALME-3M melanoma 84.5% | MDA-MB-231 breast 55.2% | RXF 393 renal 86.4% | SF-268 CNS 47.8% | SF-295 CNS 48.2% | SF-539 CNS 56.3% | UACC-257 melanoma 98.5% | M14 melanoma 70.2%

COc1ccc(-c2nc(C(Cl)Cl)nc3cc(-c4ccccc4)nn23)cc1
active: NCI-H322M lung -33.8% | HOP-62 NSCLC -11.5% | NCI-H460 lung -75.9% | HOP-92 NSCLC -14.8% | NCI-H522 lung -59.4% | A549/ATCC NSCLC -42.9% | COLO 205 colon -74.6% | DU-145 prostate -26.7% | K-562 leukemia 7.86% | MALME-3M melanoma -44.9% | MDA-MB-231 breast 6.65% | RXF 393 renal -82.1% | SF-295 CNS 9.62% | UACC-257 melanoma 4.58% | M14 melanoma -69%
inactive: NCI-H226 lung 63.2% | 786-0 renal 68.8% | SF-268 CNS 14.2% | SF-539 CNS 35.5%

O=C1CCC(N2C(=O)c3ccc(NS(=O)(=O)c4ccccc4OC(F)(F)F)cc3C2=O)C(=O)N1 (centres undefined)
inactive: NCI-H226 lung 44.7% | NCI-H322M lung 46.1% | NCI-H460 lung 115% | NCI-H522 lung 69.3% | A549/ATCC NSCLC 78.7% | 786-0 renal 47.6% | COLO 205 colon 20.5% | DU-145 prostate 108% | K-562 leukemia 65.8% | SF-268 CNS 43.2% | SF-295 CNS 56.9% | SF-539 CNS 79.7% | UACC-257 melanoma 107%
active: HOP-62 NSCLC 6.09% | HOP-92 NSCLC -2.41% | MALME-3M melanoma 7.28% | MDA-MB-231 breast 6.46%

COc1cc(/C=C/C(=O)c2ccc(NC(=O)CSc3nnc(-c4ccc(-c5nc6ccc(Cl)cc6[nH]5)cc4)o3)cc2)cc(OC)c1OC
inactive: NCI-H226 lung 104% | NCI-H322M lung 99.6% | HOP-62 NSCLC 89.8% | NCI-H460 lung 98.7% | HOP-92 NSCLC 115% | NCI-H522 lung 76.1% | A549/ATCC NSCLC 99.5% | 786-0 renal 109% | COLO 205 colon 106% | DU-145 prostate 94% | K-562 leukemia 60.1% | MALME-3M melanoma 95.5% | MDA-MB-231 breast 79.1% | RXF 393 renal 84.1% | SF-268 CNS 91.8% | SF-295 CNS 95.6% | SF-539 CNS 94.2% | UACC-257 melanoma 88.1%

Cc1ccc(-c2cc3nc(C(Cl)Cl)nc(C)n3n2)cc1
inactive: NCI-H226 lung 94.6% | NCI-H322M lung 101% | HOP-62 NSCLC 92.1% | NCI-H460 lung 95.1% | HOP-92 NSCLC 110% | NCI-H522 lung 104% | A549/ATCC NSCLC 108% | 786-0 renal 104% | COLO 205 colon 115% | DU-145 prostate 96.8% | K-562 leukemia 112% | MALME-3M melanoma 105% | MDA-MB-231 breast 87% | RXF 393 renal 118% | SF-268 CNS 106% | SF-295 CNS 108% | SF-539 CNS 97.8% | UACC-257 melanoma 112% | M14 melanoma 106%

Source: PubChem BioAssay (NCI)
